Results on 40 compounds are retold here after ChEMBL document CHEMBL4888484, “Replenishing the malaria drug discovery pipeline: Screening and hit evaluation of the MMV Hit Generation Library 1 (HGL1) against asexual blood stage Plasmodium falciparum ,using a nano luciferase reporter read-out” (2022).

The test system of this experiment is Plasmodium falciparum. The experiment in a line: Primary screen in NF54 nanoGlo assay, in single point, at 2uM, 72h; a lower Z score goes with more inhibition. Format: functional, Erythrocyte. The settings on record: timepoint 72 hour.

Molecules are shown by their SMILES. The whole screen tested about 150,000 compounds, of which about 540 (0.36%) showed an effect of 50% or more. The sample as a whole holds a higher share of strong results than the screen did.

As a reminder, the % Inhibition is the change of the read-out against control, counted positive when it falls. On to `Cc1c(CN(C)C(=O)c2ccc(-c3ccc4c(c3)OCC4)cc2)cnn1C`, for which the “% Inhibition” value is recorded as -20% and the Z score is 2.12.
`O=C1Cc2cc(S(=O)(=O)Nc3ccccc3C(=O)NCc3ccco3)ccc2N1`: the “% Inhibition” value was -32% and the Z score is on record as 3.76.
The like results for `Clc1cnn(CCN2CCc3onc(-c4cccc5ccccc45)c3C2)c1` were, in that order, -5% and 0.7.
As to `CCN(Cc1noc(C2CCC2)n1)Cc1ccccc1C#N`, the “% Inhibition” value is on record as -1% and the Z score stood at 0.12.
As to `Cc1cnc(NC(=O)c2cccc3ccccc23)s1`, the “% Inhibition” value is on record as -12% and the Z score is 2.18.
The matching figures for `C[C@@H](NC(=O)c1ccco1)c1ccccc1`: 0% and 0.04.
The matching figures for `COC(=O)c1ccc(C)c(OCc2cn3ccccc3c2C#N)c1`: -17% and 2.14.
Turning to `Cc1c([C@H](C)NCc2cncnc2)oc2ccccc12`, the “% Inhibition” value is recorded as -15% and the Z score came to 1.68.
The matching figures for `COc1ccc(Oc2cn[nH]c2-c2ccc(OCc3ccc(F)cc3)cc2O)cc1`: 4% and -0.82.
The like results for `C[C@@H](CNc1nc(-c2ccccc2)nc2nc(-c3ccc(Cl)cc3)oc12)N1CCCCC1` were, in that order, 79% and -10.9.
Consider `Cn1cccc1CCC(=O)NCCc1noc(C2CC2)n1`, for which the “% Inhibition” value was -5% and the Z score was determined as 0.69.
Take `CN(CC1(CO)CCCC1)C(=O)CN1CCCCC1`: the “% Inhibition” value is recorded as -8% and the Z score stood at 1.48.
On to `CCC(C)(CC)[C@@](O)(C#CC[N+]1(Cc2ccccc2)CCCCC1)c1ccccc1`, for which the “% Inhibition” value is 38% and the Z score was -1.99.
The like results for `CN1CCC(Oc2cc(NC(=O)c3cscn3)ccn2)CC1` were, in that order, -16% and 1.85.
Regarding `CC1=CC(=[N+](CCO)CCO)C=C/C1=C(\c1ccc(N(CCO)CCO)cc1C)c1ccccc1Cl`, the “% Inhibition” value was 86% and the Z score is reported as -10.15.
Turning to `CC(C)[C@H](NC(=O)c1cc(O)ccn1)C(=O)NC1CCCCC1`, the “% Inhibition” value is -5% and the Z score is recorded as 0.48.
As to `Cn1nc(C(=O)NC2CCN(Cc3ccccc3)CC2)c2ccccc2c1=O`, the “% Inhibition” value was 34% and the Z score was -3.81.
The like results for `Cc1cnn(C2CN(CC(=O)N3CC(=O)Nc4ccccc43)C2)c1` were, in that order, -10% and 1.59.
As for `CC(C)(C)OC(=O)N1CC2CC(=O)CC1C2` (stereo not given), the “% Inhibition” value was 3% and the Z score came to -0.39.
The like results for `O=C(N[C@@H]1CN(Cc2ccccn2)CCC[C@H]1O)c1ccc(OCc2ccccc2)cc1` were, in that order, 59% and -6.9.
The like results for `COc1cc(C(c2c(C)n(C)n(-c3ccccc3)c2=O)c2c(C)n(C)n(-c3ccccc3)c2=O)c(Br)c(Br)c1OCc1ccccc1` were, in that order, 35% and -0.45.
The like results for `COc1ccc(C[C@@]2(CCC(=O)N3CCCCC3)CCC(=O)N2)cc1` were, in that order, 4% and -0.58.
In the case of `CCC(C)C(NC(=O)C1CCC(C)CC1)C(=O)NC1CCN(Cc2ccccc2)CC1` (stereo not given), the “% Inhibition” value turned out to be -3% and the Z score is on record as 0.32.
Regarding `O=C(N[C@@H]1C[C@H]1C1CCCCC1)N1CCC(N2CCCCC2)C1` (stereo not given in full), the “% Inhibition” value is recorded as -9% and the Z score is recorded as 1.45.
With `O=C(NCc1n[nH]c(=O)[nH]1)c1ccc(Br)c(F)c1`, the “% Inhibition” value is listed as -6% and the Z score is listed as 0.79.
For `O=C(NCCc1n[nH]c(=O)[nH]1)c1c(F)cc(Br)cc1F`, the “% Inhibition” value was -3% and the Z score is on record as 0.32.
The like results for `OCCN(CCO)C[C@H](O)COc1c(Br)cc(Br)cc1Br` were, in that order, -7% and 1.05.
For the compound `Cn1c(=O)c2c(-c3ccc(Br)cc3)n(-c3cccc4cccnc34)cc2n(C)c1=O`, the “% Inhibition” value amounted to -4% and the Z score is listed as 0.72.
For the compound `Cc1noc(C)c1CN1C[C@@H]2Oc3cc(F)ccc3C(=O)N(C)[C@@H]2C1`, the “% Inhibition” value stood at 91% and the Z score is -10.61.
The matching figures for `CCN1CCN(Cc2cc3cc4c(cc3nc2-c2ccc(Cl)cc2)OCO4)CC1`: -10% and 1.95.
The matching figures for `c1ccc(-c2noc(C3CCN(c4ccc5nncn5n4)CC3)n2)nc1`: -18% and 2.08.
Consider `COc1cc(Cl)c(C)cc1NC(=O)c1nc2cc(C)c(C)cc2n(C)c1=O`, for which the “% Inhibition” value was 37% and the Z score was 0.48.
Regarding `O=C(Cc1ccccc1)N1CCN(c2cc(N3CCCC3)ncn2)CC1`, the “% Inhibition” value was -8% and the Z score was 0.94.
In the case of `Cc1ccsc1-c1noc([C@@H]2COCCN2C)n1`, the “% Inhibition” value is listed as 87% and the Z score is on record as -14.98.
With `COc1ccc(CCc2nc(NC(=O)[C@H]3CC(=O)N(C)C3)n[nH]2)cc1OC`, the “% Inhibition” value was 15% and the Z score came to -2.27.
On to `CCc1cccc2c(C3=CCN(c4ccc5nnc(C(F)(F)F)n5n4)CC3)c[nH]c12`, for which the “% Inhibition” value was 11% and the Z score is recorded as -2.04.
As to `CC(O)CC(C)(C)CNC1CCCc2occc21` (stereo not given), the “% Inhibition” value is 36% and the Z score is 0.84.
`CC(=O)N1CCC(C(NC(=O)c2cccs2)C(=O)N2CCCCC2C)CC1` (stereo not given): the “% Inhibition” value is recorded as 4% and the Z score is listed as -0.78.
Regarding `CCn1nccc1C=C(C)c1ncccn1`, the “% Inhibition” value was 1% and the Z score amounted to -0.23.
As to `O=c1[nH]c2ccsc2c(=O)n1CCc1ccccc1`, the “% Inhibition” value is recorded as 33% and the Z score was -4.74.
